KCNH2 3.1 inh: inhibitors of human KCNH2 3.1 potassium channel isoform | U2OS KCNH2 3.1, thallium flux FluxOr; hits give low values | AID 720553 | activity change, % (tested at about 1.8 µM) | 340,000 compounds, 0.95% hits;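 active means maximum activity change below -70%; inconclusive means maximum activity change from -70% to -50%; inactive means maximum activity change above -50%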;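 further: thallium influx rate constant from kinetic fluorescence after stimulation buffer; on the % scale 0 is the no-effect control and ±100 the full control effect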
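FluxOr-based Tl+ influx in U2OS cells transduced with KCNH2 3.1 virus; rate constants normalized to DMSO controls.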
KCNH2 WT inh: blocks the wildtype human KCNH2 potassium channel | Q12809 | U2OS, BacMam KCNH2, thallium flux FluxOr; hits give low values | activity change, % at 1.84 µM | 340,000 compounds, 0.37% hits;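 active means maximum activity change below -70%; inconclusive means maximum activity change between -70% and -50%; inactive means maximum activity change above -50%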; further: on the % scale 0 is the no-effect control and ±100 the full control effect
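U2OS cells were transduced with wild-type KCNH2 virus (2.03 x 10^8 / mL) for 4 h at room temperature, then cultured overnight at 37 C. Thallium flux was read with FluxOr dye. Rate constants were normalized to DMSO controls.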
ClpP mod: qHTS Assay for Activators of ClpP. ATP-dependent Clp protease proteolytic subunit (Bacillus subtilis (strain 168)), P80244. purified B. subtilis ClpP, FRET peptide cleavage, 20 min. Potency, µM (doses to about 57.5 µM), for inactives: at the highest dose activity change, negative = active. 340,000 compounds, 1.9% hits; active means well fitted falling curve with a large enough effect; inconclusive means small, poorly fitted or top-dose-only effect; inactive means no such curve, though single readings can be large or run the other way; further: potency means the concentration at half of the fitted maximal effect; the source files actives as falling curves though it sought activators and does not explain the sign; nearly all actives have a fitted effect of over 65% in size
Target sequence (P80244 whole entry, looked up): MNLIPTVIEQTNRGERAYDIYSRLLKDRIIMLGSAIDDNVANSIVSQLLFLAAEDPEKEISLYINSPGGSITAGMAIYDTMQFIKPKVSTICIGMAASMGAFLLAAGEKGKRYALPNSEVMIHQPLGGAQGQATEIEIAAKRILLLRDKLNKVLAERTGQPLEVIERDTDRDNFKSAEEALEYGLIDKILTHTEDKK
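FRET quenching reversal measured ClpP activation: 10 microg/mL B. subtilis ClpP at pH 8 with the FRET-FV decapeptide, read at 430 nm after 320 nm excitation. The 20-min minus 0-min signal was scaled between DMSO/no-enzyme wells and ADEP (5.8 microM final).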
TRPV1 ag: agonists of human vanilloid receptor 1 (TRPV1); Q8NER1; 320,000 compounds, 0.19% hits; activation, % at 8.33 µM; TRPV1-expressing cells, Fluo-8 calcium influx, agonist mode; in the data active means activation above about 80%; inconclusive means between about 30% and that limit; further: 0% is about no effect
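Cells expressing TRPV1 were dye-loaded with Fluo-8 and read kinetically: 10 s baseline, 3 min after compound (agonist portion), then 2 min after EC20 capsaicin (allosteric enhancer portion). Calcium-bound dye fluorescence at 480/520 nm.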
TRPV1 PAM: human TRPV1 potentiation; potentiation, % at 8.33 µM; TRPV1-expressing cells, Fluo-8 calcium influx, capsaicin EC20 potentiation; 320,000 compounds, 0.02% hits; in the data active means potentiation above about 80%; inconclusive means between about 30% and that limit; further: 0% is about no effect
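Cells expressing TRPV1 were dye-loaded with Fluo-8 and read kinetically: 10 s baseline, 3 min after compound (agonist portion), then 2 min after EC20 capsaicin (allosteric enhancer portion). Calcium-bound dye fluorescence at 480/520 nm.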
p53 reactivation: mutant p53 re-activation in reporter cells; H1299 p53-A138V BP100-luciferase reporter, luminescence, 24 h; Potency, µM (titrated, usually from 92.2 µM), for inactives: top-dose activity change, positive = activation, actives largely listed as activators; 320,000 compounds, 0.063% hits; active means well fitted activation curve with a large enough effect; inconclusive means small, poorly fitted or top-dose-only effect; inactive means no such curve, though single readings can be large or run the other way; further: potency means the concentration at half of the fitted maximal effect; % of control where 0% means no effect; nearly all actives have a fitted effect of over 45% in size
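H1299 (p53-null), stable ts p53-A138V + BP100-Luc; 1000 cells/well, Opti-MEM/10% FBS; cpd 4 pt, 1:5; 24 h, 37 deg C, 5% CO2; detection reagent 10 min RT; luminescence.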
An asterisk follows results filed as active; ? = inconclusive; . = no result given. Hits are enriched below; roughly 2.6% of the tested compounds scored in any of these assays.

SMILES	KCNH2 3.1 inh	KCNH2 WT inh	ClpP mod	TRPV1 ag	TRPV1 PAM	p53 reactivation
Cc1cccc(-n2nc([N+](=O)[O-])c(=NC3CCN(Cc4ccccc4)CC3)n2O)c1	-5.5	17.3	1.0%	0.9	-2.4	14.1µM*
CCOc1ccc(-c2nc(C#N)c(N3CCN(C)CC3)o2)cc1	9.9	21.3	?	-3.4	-3.9	-7.1%
Cc1ccc(C(=O)CC2(O)C(=O)N(Cc3ccc4c(c3)OCO4)c3ccccc32)cc1 (configuration not stated)	2.1	2.0	15.8µM*	1.8	24.2	-4.8%
Cc1nn(-c2cccc(Cl)c2)c2nc(-c3ccco3)cc(C(=O)O)c12	-8.8	-7.8	14.1µM*	0.0	10.8	-2.7%
CCCN1CCC(=O)N([C@H](COc2ccccc2)c2ccccc2)CC1	-95.4*	19.9	-3.4%	17.6	-1.8	.
COc1ccccc1-n1cnnc1SCC(=O)Nc1ccccc1	-85.7*	-0.9	.	-4.9	3.5	16.9%
COc1cccc(Cn2cccc(NC(=O)NC3CCCCC3)c2=O)c1	3.0	0.2	28.2µM*	24.0	-13.1	-10.3%
CN(CC(=O)Nc1ccccc1Br)C(=O)c1cc(Cl)nc2ccccc12	-4.1	4.6	1.2%	11.9	-6.6	-2.8%
COc1ccc(-c2nc(CNS(=O)(=O)c3ccccc3)cs2)cc1	.	.	-6.7%	.	.	.
Cc1ccc(CCNS(=O)(=O)c2ccc3c(c2)C(C(C)C)C(=O)N3)cc1 (configuration not stated)	.	.	1.6%	.	.	.
CCOCCCn1cnc2c3cc(F)ccc3n(C)c2c1=O	-3.8	-19.6	4.0%	-0.7	22.6	3.7%
CCOC(=O)C[n+]1cccc(Br)c1	.	.	-1.5%	.	.	.
CCCOC1(C(F)(F)F)NC(=O)N(c2cccc(Cl)c2)C1=O (configuration not stated)	.	.	1.7%	.	.	.
Cc1c(C(=O)N2CCN(c3ccc([N+](=O)[O-])cc3)CC2)sc2ncn(CC(=O)N3CCOCC3)c(=O)c12	1.5	0.6	.	-1.5	?	-1.7%
CCOC(=O)c1ccc(N2C(=O)c3[nH]nc(-c4ccc(C)cc4)c3C2c2ccc(O)c(OCC)c2)cc1 (configuration not stated)	.	.	-5.3%	.	.	.
Cn1c2ccccc2c2ncn(Cc3ccco3)c(=O)c21	1.7	-22.5	31.6µM*	-3.4	0.8	-6.1%
CCCOc1ccc(-c2nc(C#N)c(N3CCN(CC)CC3)o2)cc1	19.7	-6.5	28.2µM*	16.3	-7.4	-8.1%
CCN(CC)c1ccc(N=Nc2nn(C)c(C)c2[N+](=O)[O-])cc1	3.4	-124.9*	1.9%	3.5	-2.0	?
O=C(CSc1nc(-c2ccccc2)c(-c2ccccc2)[nH]1)Nc1ccc2c(c1)OCO2	2.8	-6.2	25.1µM*	-4.1	17.1	-3.3%
O=C(NCCSCc1c(F)cccc1Cl)Nc1ccccc1	-5.1	-2.8	.	82.8*	17.4	-1.6%
Cn1cnc(C(=O)NCc2ccc(CNC(=O)OC(C)(C)C)cc2)c1C(=O)NCc1ccc(CNC(=O)OC(C)(C)C)cc1	-114.6*	-2.6	1.9%	.	.	6.2%
CN(Cc1ccccc1)C(=O)Nc1ccc2c(c1)N(C)C(=O)c1ccccc1S2	.	.	3.3%	.	.	.
CCCN1C(=O)CC(c2ccc(OC)c(OC)c2)C1=O (configuration not stated)	.	.	2.1%	.	.	.
C[C@@H]1CN([C@@H](C)CO)C(=O)CCCn2nncc2CO[C@H]1CN(C)C(=O)Nc1cccc2ccccc12	3.3	15.3	?	.	.	.
FC(F)(F)c1nnc2sc(-c3ccccn3)nn12	-5.4	4.2	2.4%	-1.6	-0.8	-5.6%
